# About 13,000 (27%) of roughly 48,000 compounds showed an effect of 50% or more. The list shows a part of the results.
# Tested on: Wolbachia pipientis
# Experiment: Anti-Wolbachia Cell-Based Screen
# Assay type: functional
# Parameters: scale not given: in the data most compounds retested in dose-response had high values
# Conditions: 5 µM
row,Structure (SMILES),Percent Effect [%]
1,COc1ccccc1CNC(C)c1ccc(-n2ccnc2)cc1.Cl (stereo not given),2.759
2,CC/C=C(/C)C(=O)NCc1ccc(OC)nc1,-1.205
3,CC(C)CC1(C(=O)NCc2nncn2C2CC2)CCC1,-7.53
4,COc1ccc2[nH]cc(-c3ccnc(NC4CCCC4)n3)c2c1,98.2
5,Cc1ccc2c(c1)OC(C)(C)CC2NC(=O)C1CCN(C)CC1 (stereo not given),-0.1155
6,CCc1nn(C)c(Cl)c1CN1CCCC2(C1)CN(C)C(=O)O2 (stereo not given),101.8
7,CC(C)S(=O)(=O)NCC1CCCN(C(=O)c2ccc3c(c2)OCCO3)C1 (stereo not given),-10.13
8,CN(Cc1cccnc1)c1nc(-c2ccccn2)nc2c1CCNCC2,-5.428
9,Cc1cnn(CCNCc2c(C)nn(CCO)c2C)c1,8.317
10,CCc1c(C(=O)NC2CCS(=O)(=O)C2)cnn1-c1ccc(F)cc1 (stereo not given),9.191
11,O=S1(=O)NCC2(CCCN(Cc3ccccn3)C2)Oc2ncccc21 (stereo not given),140.3
12,CC(C)(C#N)C(=O)N1CCCC(c2cc(C(F)(F)F)[nH]n2)C1 (stereo not given),-7.065
13,CC(=O)NCCNC(=O)c1sc(-c2ccc(Cl)s2)nc1C,-4.935
14,O=C(C1CC1)N1CCCN(c2ncnc3c2CCNCC3)CC1,-5.367
15,Cc1ccccc1S(=O)(=O)N1CCCCC1c1ccn[nH]1 (stereo not given),0.4281
16,Cc1cc(C)n(-c2cncc(N3CCN(C(=O)C(C)(C)C)CC3)n2)n1,6.121
17,CC(C)(Oc1ccc2c(c1)CCCC2=O)C(=O)NCc1ccco1,-1.632
18,Cn1nc(C(=O)N2CCCCCC2)cc1NC(=O)c1ccccc1,99.88
19,CCC(C(=O)NCc1csc(N2CCOCC2)n1)n1cccn1 (stereo not given),4.05
20,Cc1ccsc1CN(CCN(C)C)C(=O)c1cc2ccccc2[nH]1,-9.122
21,CCN1CCc2[nH]cnc2C12CCN(c1ncc(C(=O)O)cc1Cl)CC2,3.404
22,CCc1nc(CN(C)C2CCN(CCc3cccs3)C2)no1 (stereo not given),104.6
23,CN(C)CCN1CCOC2(CCN(c3nccs3)CC2)c2ccccc21,-12.88
24,CCS(=O)(=O)c1ccc(N2CCC(N)CC2)cc1,-6.106
25,Cc1cnc(N2C[C@H]3CCCC(N(C)Cc4ccccn4)[C@H]3C2)nc1.O=C(O)C(F)(F)F (stereo not given in full),-11.38
26,COc1ccc2nnc(CCC(=O)Nc3nc4c(s3)CCCC4)n2n1,139.1
27,COc1ccc(CN2CCC(c3cc(O)nc(C)n3)C2)c(OC)c1.O=C(O)CC(O)(CC(=O)O)C(=O)O (stereo not given),122.8

row,Structure (SMILES),Percent Effect [%]
1,CN1CC[C@H](N(C)Cc2ccccc2)C[C@H](O)C1,67.42
2,O=C(COc1cccc(F)c1)N1C[C@@H](CN2CCCC2)C[C@H](CO)C1,-0.02776
3,CNC(=O)c1ccccc1-c1ccc(S(C)(=O)=O)cc1,101.9
4,CC(C)n1c2ccccc2c2c1cc(C(=O)NC1CC1)n2C(=O)N(C)C,111.7
5,COc1ccccc1[C@@H]1CN(Cc2c(C)noc2C)C[C@H]1C(=O)O,-13.6
6,CCNC(=O)[C@@H]1C[C@@H](NC(=O)c2ccc(C)s2)CN1Cc1ccccn1,112.7
7,CN(C(=O)c1ccc[nH]1)C1CCC(NC(=O)OC(C)(C)C)CC1 (stereo not given),-42.92
8,Cn1ccnc1CN1CCN2C[C@H](OCc3ccccc3)C[C@H]2C1.O=C(O)C(F)(F)F.O=C(O)C(F)(F)F,-3.164
9,CC(=O)N1CC[C@H]2CC(=O)N(Cc3ccc4c(c3)OCO4)CC[C@H]2C1,1.484
10,CO[C@H]1CCN(S(=O)(=O)c2cn(C)cn2)[C@H]1Cc1cccnc1.O=C(O)C(F)(F)F.O=C(O)C(F)(F)F,-4.938
11,CCCc1n[nH]c(C2CN(C(=O)c3cccc4[nH]ncc34)CCO2)n1 (stereo not given),117.3
12,CCc1nc(C2CCCN(C(=O)c3ccc(F)cc3)C2)no1 (stereo not given),103.7
13,CN1CCN(C(CNC(=O)c2ccc(Cl)cc2F)c2cccs2)CC1 (stereo not given),-14.94
14,CC(C)c1noc(-c2ccc(N(C)C3CCOCC3)nc2)n1,4.725
15,Cc1cnn(CC(C)NCc2nc(-c3cccnc3)no2)c1 (stereo not given),10.95
16,CC1CCc2nc(NC(=O)CN(C)C(=O)c3ccco3)sc2C1 (stereo not given),6.016
17,COCC(=O)N1C[C@@H](O)[C@H](N2CCN(c3ccccc3)CC2)C1,143.5
18,CCN(CC1CCOC1)C(=O)NCc1nnc2n1CCCCC2 (stereo not given),91.82
19,COCc1nc(C2CC2)nn1-c1ccccc1Cl,-16.97
20,Cc1nnc([C@@]23CCO[C@@H]2CCN(Cc2cccc4ccccc24)C3)o1,98.73
21,Cc1nn(C)c(C)c1CNCc1ccnc(N2CCOCC2)c1,7.637
22,COc1cc(C(=O)N2CCC(Nc3cccnc3)CC2)ccc1C,66.95
23,CN(C)c1ncc(CNC(=O)Nc2ccccc2C(F)(F)F)n1C,9.124
24,COc1c(C2CCCN2C(=O)c2ccoc2C)c(C)nn1C (stereo not given),-17.99
25,CN(CC(=O)Nc1nc2c(s1)CCC2)C(=O)c1cccs1,12.75
26,CS(=O)(=O)CCSCc1cccc2cccnc12,-12.23
27,CC(C)Oc1cc(N2CC[C@H](CO)[C@@H](O)C2)nc(N)n1,-19.56

row,Structure (SMILES),Percent Effect [%]
1,COCCN1CCN(Cc2ccc(Cl)cc2)[C@H]2CS(=O)(=O)C[C@H]21,3.262
2,Cc1nc(C)n(CC2CCCN(CCCOc3ccc(F)cc3)C2)n1 (stereo not given),86.71
3,Cc1ccc(-c2noc(CNCC3CN(C)CCO3)n2)cc1F (stereo not given),8.94
4,CC(C)C1CCCN1C(=O)c1ccc(-n2ncc(C#N)c2N)cc1 (stereo not given),-2.457
5,CCC1=N[C@@]2(CC[C@@H]3CN(Cc4ccccc4F)C[C@@H]32)C(=O)N1CC.O=C(O)C(F)(F)F,-10.67
6,CC(=O)NCC(=O)N1CCC2(COCc3c(C)nc(N(C)C)nc32)C1 (stereo not given),108.4
7,CO[C@@H]1CCN(Cc2c(C)noc2C)[C@@H]2CN(Cc3ccco3)C[C@@H]21.O=C(O)C(F)(F)F.O=C(O)C(F)(F)F,102.8
8,COc1ccc(-c2c(C(C)C)nn3c(=N)c(C#N)n[nH]c23)cc1,89.55
9,O=C(c1ccc2c(c1)CCC2)N1CC[C@H](O)[C@]2(CCCO2)C1,143.9
10,O=C(N[C@]12CC1CN(C(=O)c1ccco1)C2)c1ccco1 (stereo not given in full),-8.008
11,COc1ccc(Oc2ncccc2NC(=O)N2CCOC(C)C2)cc1 (stereo not given),2.088
12,CCCn1ncc(C(=O)NC2CCN(CC3CCCO3)CC2)c1C (stereo not given),2.131
13,Oc1ccccc1N1CCN(c2ncnc3sc4c(c23)CCNC4)CC1,-35.6
14,NC(=O)CN1CCN(CC2CC2)c2ccccc21,-6.284
15,CN1CCOCC12CCN(c1ccc(C#N)cc1)CC2.O=C(O)C(F)(F)F,-6.092
16,CCOc1cc(CNCc2ncc[nH]2)c(Cl)cc1OC(C)C,-9.365
17,Cn1c(=O)[nH]c(=O)n2c(CC(=O)NCc3ccccc3)cnc12,108.8
18,CSCC(CCO)Nc1cccc(C(F)(F)F)n1 (stereo not given),-4.466
19,COc1cccc(-c2noc(C3CCN(Cc4cn(C)nc4C)C3)n2)c1 (stereo not given),-2.203
20,CS(=O)(=O)NC1CCCN(C(=O)Nc2cccnc2)C1 (stereo not given),122.7
21,COC(=O)c1sccc1S(=O)(=O)N1CCC(Oc2cccc(C)n2)CC1,-4.236
22,CN(Cc1cnn(C)c1)C(=O)NC1CCN(c2ncccn2)CC1,-3.223
23,Cc1cc(N2CCC(N(C)C(=O)c3ccccc3)CC2)nc(C)n1,-0.5132
24,CN(C)C(=O)Cc1ccccc1NCc1cccc2cccnc12,-12.16
25,CCCC(C)CS(=O)(=O)NCc1cccnc1OC (stereo not given),6.664
26,CC(=O)N[C@@H](C)C(=O)NCc1cccnc1Oc1ccccc1F,-9.866
27,CC(CN(C)Cc1cccc(-n2cccn2)c1)C(F)(F)F (stereo not given),100.7

row,Structure (SMILES),Percent Effect [%]
1,Cc1nccnc1N1CCC(Cc2ccccc2Cl)(C(=O)O)CC1,4.229
2,COc1ccc(Br)cc1CC(=O)N1CCCC1,26.87
3,CCOC(=O)C(C)Nc1ccc(CCN2CCOCC2)cc1 (stereo not given),97.92
4,Cc1ccc(C(=O)NCCC2CN(c3cnn(C)c(=O)c3)CCO2)s1 (stereo not given),76.89
5,CCOC(=O)CNC(=O)C1OC(c2ccccc2)=NN1C(C)=O (stereo not given),105.7
6,Cc1ccc(C(=O)NCC2CCN(C)c3ccccc32)c(=O)[nH]1 (stereo not given),-6.721
7,COCc1c(Br)cccc1NC(=O)CC(F)(F)F,-8.675
8,CCOC(C)c1nc(CN2CCC(CNC(C)=O)CC2)cs1 (stereo not given),-3.059
9,COc1ccc(C(=O)NCCCNc2ncccn2)c(OC)c1,-2.256
10,COCC(=O)N1CCC(c2cccc(Cc3ccc(F)cc3)n2)CC1,-12.66
11,CCOCC(=O)N1CCn2cc(CN(C)Cc3ccco3)nc2C1,-7.292
12,CC(C)NC(=O)[C@@H]1C[C@@H](N)CN1C(=O)CCSCc1ccc(F)cc1,-8.578
13,CN(Cc1cccnc1)CC1CN(C(N)=O)Cc2nccn2C1 (stereo not given),-13.65
14,CC(C)C(=O)NC1CCN(Cc2cccc3c2OCCO3)CC1,6.757
15,CN(C)S(=O)(=O)Nc1ccc(-n2nccc2C(F)(F)F)cc1,-20.66
16,COc1ccc(CCNC(=O)NCc2cccc(C(N)=O)c2)cc1OC,9.819
17,Cc1cc(-c2cnc(N3CCCC3)nc2-c2ccc(C)s2)on1,81.04
18,CCc1nc2n(n1)CC(NCc1cnc(-c3ccccc3)nc1)CC2 (stereo not given),109.3
19,Cc1ncsc1CN1CC[C@H]2OCC[C@@]2(C(=O)N2CCCO2)C1,-1.32
20,Cc1ccc(CC(=O)N2CCc3nnc(N(C)C)cc3C2)cn1,-3.136
21,COc1ccc(-n2nc(C(C)C)nc2COC(C)C)cc1,-17.3
22,c1ccc2c(c1)CCN(c1ncnc3sc4c(c13)CCNC4)C2,-22.34
23,Cc1cccc(S(=O)(=O)N2CC[C@H]3[C@H]2CCN3c2ncccn2)c1.O=C(O)C(F)(F)F,-3.796
24,COCCN1CCN(c2nc(C3CCCC3)nc3c2cnn3C)CC1,8.561
